# From PubChem BioAssay AID588397 (National Center for Advancing Translational Sciences (NCATS), 2011)
# In all, about 1,300 compounds went through this assay and about 1,000 (77%) were called active. Inconclusive results (about 7%) are left out. So high a share suggests a set chosen from earlier hits. This is one part of the list. Unmarked numbers belong to inactive results. Calls follow the shape of the dose curve; as a rule, active = well fitted inhibition curve with a large enough effect; inconclusive = small, poorly fitted or top-dose-only effect; inactive = no such curve, though single readings can be large or run the other way.
# Experiment: qHTS of small molecules that selectively kill Giardia lamblia: Hit Validation.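 Also: viability measured as ATP content by luminescence so killing lowers signal; trophozoites exposed to compounds for 48 h anaerobically at 37 °C; nearly all actives have a fitted effect of over 65% in size.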
# Conditions: Giardia lamblia trophozoite viability, dose-response; series mostly up to 38.3 µM; activity change, negative = killing: at the top concentration
# In short: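 Killing of trophozoites was scored by loss of ATP luminescence after a 48 hrs anaerobic exposure to compounds at 37 deg C, using 100 cells per well.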
# % is scaled to controls: 0 for no effect and ±100 for the full control effect; potency is read from the fitted curve at half-maximal effect.
Structure (SMILES),Potency,"activity change, negative = killing [%]"
CCC(=O)Nc1nc(-c2cc([N+](=O)[O-])cs2)cs1,1.3 µM (active),
CCCC(=O)N1CCN(c2ccc(NC(=O)c3ccc([N+](=O)[O-])o3)cc2)CC1,0.729 µM (active),
CCCOC(=O)/C(=C\c1ccc([N+](=O)[O-])o1)NC(=O)c1ccccc1,0.729 µM (active),
Cc1cccc(CCN=c2c([N+](=O)[O-])nn(-c3ccccc3)n2O)c1,2.9 µM (active),
CC(C)C(=O)N1CCN(c2ccc(NC(=O)c3ccc([N+](=O)[O-])o3)cc2)CC1,1.03 µM (active),
Cc1cc(C(=O)N/N=C/c2ccc([N+](=O)[O-])s2)n[nH]1,2.31 µM (active),
Cc1nnc(SCc2ccc([N+](=O)[O-])cc2)[nH]c1=O,2.31 µM (active),
Cc1ccc(NC(=O)c2ccc([N+](=O)[O-])o2)c(C)c1,1.3 µM (active),
O=C(Nc1ccc2c(c1)OCCO2)c1ccc(Br)o1,5.16 µM (active),
CC(=O)c1cc(N2CCOCC2)ccc1[N+](=O)[O-],1.83 µM (active),
Cc1c[nH]c(=O)c([N+](=O)[O-])c1,8.18 µM (active),
Cc1ccc(NC(=O)COc2cccnc2[N+](=O)[O-])cc1S(=O)(=O)N1CCCCC1,4.1 µM (active),
O=C(c1ccc([N+](=O)[O-])o1)N1CCN(c2nc3ccc(F)cc3s2)CC1,1.83 µM (active),
O=[N+]([O-])c1ccc(COn2nnc3ccccc32)cc1,1.63 µM (active),
CCc1nn2c(=O)c(S(=O)(=O)Nc3ccc(Cl)cc3)c(C)nc2s1,,-12.1
O=[N+]([O-])c1nn(-c2ccc3c(c2)OCCO3)n(O)c1=NCc1ccccc1Cl,4.6 µM (active),
CC(C)C(=O)N1CCN(c2ccc(NC(=O)c3ccc([N+](=O)[O-])o3)cc2Cl)CC1,1.03 µM (active),
O=C(Nc1ncc([N+](=O)[O-])s1)c1ccco1,0.818 µM (active),
COC(=O)Nc1nc2ccc(Sc3ccccc3)cc2[nH]1,0.23 µM (active),
O=C(CSc1ccsc1[N+](=O)[O-])NCc1ccccc1,1.16 µM (active),
O=[n+]1c2c(n([O-])c3cc(Br)ccc31)CCC2,2.31 µM (active),
Cc1ncc([N+](=O)[O-])n1CCOC(=O)NC(NCc1ccccc1Cl)C(Cl)(Cl)Cl (stereo not drawn),0.146 µM (active),
NC(=O)CCCn1c(C(=O)c2ccc(Cl)cc2)c2ccc([N+](=O)[O-])cc2[n+]1[O-],1.16 µM (active),
CN(C)/[N+]([O-])=N/Oc1ccc([N+](=O)[O-])cn1,2.59 µM (active),

Structure (SMILES),Potency,"activity change, negative = killing [%]"
COc1ccc(/C=C/c2ccc3ccccc3n2)cc1OC,4.6 µM (active),
COc1ccc(NC(=O)c2ccc([N+](=O)[O-])o2)cc1,1.03 µM (active),
CC(=O)NC(Cc1cccc(F)c1)C(=O)NC1CCN(c2ncccc2[N+](=O)[O-])CC1 (stereo not drawn),2.31 µM (active),
NCCCn1c(C(=O)c2cc(Cl)c(N)c(Cl)c2)c2ccccc2[n+]1[O-],1.3 µM (active),
CC(=O)NC(Cc1ccccc1)C(=O)NC1CCN(c2ncccc2[N+](=O)[O-])CC1 (stereo not drawn),1.63 µM (active),
Cc1cc(N2CCN(C)CC2)nc2ccc(NC(=S)N3CCN(c4cccc(Cl)c4)CC3)cc12,1.16 µM (active),
O=C(Nc1ncccn1)c1ccc([N+](=O)[O-])o1,1.3 µM (active),
COc1ccc(CCNC(=O)C23CCC(C)(C(=O)C2=O)C3(C)C)cc1OC (stereo not drawn),,-8.09
COc1ccc(NC(=O)C(c2ccc(Cl)cc2)C(C)C)cn1 (stereo not drawn),,-25.3
Cc1oc2cc([N+](=O)[O-])c(O)c([N+](=O)[O-])c2c1C(=O)c1ccc(Br)cc1,2.31 µM (active),
Cc1ccccc1/C=N/Nc1ccnc2cc(Cl)ccc12,0.326 µM (active),
Cc1c(Cl)cccc1N=c1c([N+](=O)[O-])nn(-c2ccccc2)n1O,0.516 µM (active),
CCOc1ccccc1C(=O)Nc1ccc2nc(N3CCN(c4ncccn4)CC3)cc(C)c2c1,3.26 µM (active),
CC/C=C1/N=C2C(=O)N(C)C(=O)N=C2N(C)N1,0.13 µM (active),
Cc1ccc(C)c(N2CCN(C(=S)Nc3ccc4nc(N5CCN(C)CC5)cc(C)c4c3)CC2)c1,1.3 µM (active),
CCN1CCN(c2ccc(NC(=O)c3ccc([N+](=O)[O-])o3)cc2Cl)CC1,0.729 µM (active),
CCN(CC)CCOC(=O)c1ccc(N/C=C(/C#N)c2nc(-c3cc4ccccc4oc3=O)cs2)cc1,0.516 µM (active),
C(=NN1CCCCCC1)c1ccc2ccccc2n1,1.03 µM (active),
O=C(CN(C1CCCCC1)S(=O)(=O)c1ccc(F)cc1)NCC1CCCO1 (stereo not drawn),1.63 µM (active),
N/C(=N\OC(=O)c1ccc(Cl)cc1[N+](=O)[O-])c1ccccn1,8.18 µM (active),
O=C(CSc1nnc(NC(=O)c2c(F)cccc2F)s1)Nc1ccc(F)cc1,,-33.4
O=[N+]([O-])c1ccc(CSc2nnc(-c3cnccn3)o2)cc1,2.31 µM (active),
Cc1ccc(-c2nc(-c3ccccc3)no2)c(Cl)c1,1.63 µM (active),
Cc1ccc(-c2nnc(NC(=O)c3ccc([N+](=O)[O-])o3)o2)c(C)c1,0.41 µM (active),

Structure (SMILES),Potency,"activity change, negative = killing [%]"
O=C(Nc1ccccc1N1CCOCC1)c1ccc([N+](=O)[O-])o1,1.3 µM (active),
Cc1cnc([N+](=O)[O-])n1CCOC(=O)NC(=O)c1ccccc1Cl,1.16 µM (active),
O=C(c1cc(Cl)ccc1Cl)N1CCN(Cc2ccccc2)CC1,,13.9
N#Cc1ccc(-c2c(-c3ccccc3)ncc3cc(F)ccc23)cc1,,-18.6
Cc1ccccc1C(=O)Nc1ccc2c(c1)OCCO2,3.65 µM (active),
CC(NC(=O)c1ccccc1F)c1nnc(SCC(=O)NC2CCCC2)n1C (stereo not drawn),,-17
O=C(CNC(=O)Cc1ccccc1)N=Nc1c(O)[nH]c2ccc(Br)cc12,,-12.8
CCOCCOc1nc2c(c(=O)n(C)c(=O)n2C)n1Cc1ccc(C)cc1,,-13.5
CCN(CC)CCCC(C)Nc1cc(/C=C/c2ccccc2Cl)nc2cc(Cl)ccc12 (stereo not drawn),3.26 µM (active),
Cn1c(=NC(=O)c2cnccn2)sc2ccccc21,5.79 µM (active),
C#CCOCCOCCOCCNc1nc(N2CCN(C(=O)[C@H](CCC(=O)O)n3cc([C@@H](N)CC(N)=O)nn3)CC2)nc(N2CCN(C(=O)[C@H](CCC(=O)O)n3cc([C@@H](N)CC(N)=O)nn3)CC2)n1,,-18.6
O=C(NN(c1ccccc1)c1ccccc1)c1ccc([N+](=O)[O-])o1,1.83 µM (active),
O=C(COc1cccnc1[N+](=O)[O-])Nc1c(Cl)cccc1Cl,3.26 µM (active),
Cn1nc(-c2ccncc2)nc2c(=O)n(C)c(=O)nc1-2,1.16 µM (active),
CN(Cc1cccc(Cl)c1)C(=O)C1CCC(=O)N(C2CC2)C1 (stereo not drawn),,-13
Cc1c(C(=O)O)sc2nc(SCC(=O)Nc3ccc(S(=O)(=O)NC(C)(C)C)cc3)[nH]c(=O)c12,,-1.26
CCCC[n+]1c(/C=C/c2c(OC)cc(OC)cc2OC)ccc2ccccc21,,-13.9
CC(=O)c1ccc(NC(=O)COC(=O)c2ccccc2N=Nc2ccc(N(C)C)cc2)cc1,3.26 µM (active),
COc1ccc(CCN=c2c([N+](=O)[O-])nn(-c3cccc(C)c3)n2O)cc1OC,5.16 µM (active),
CCCCC(CC)C(=O)Nc1ncc([N+](=O)[O-])s1 (stereo not drawn),0.23 µM (active),
CSC1SCC2C(=O)N(C)C(C(C)C)C(=O)OCC(NC(=O)c3cnc4ccccc4n3)C(=O)NC(C)C(=O)N(C)C1C(=O)N(C)C(C(C)C)C(=O)OCC(NC(=O)c1cnc3ccccc3n1)C(=O)NC(C)C(=O)N2C (stereo not drawn),0.206 µM (active),
O=C(Nc1ccc(N2CCN(C(=O)c3ccc(Cl)cc3)CC2)cc1)c1ccc([N+](=O)[O-])o1,0.579 µM (active),
COc1ccc(CN(C(=O)CSc2nnc(-c3ccc(OC)c(OC)c3)o2)c2ccc(F)cc2)cc1,3.65 µM (active),
Cc1ncc([N+](=O)[O-])n1CCOC(=O)C12CC3CC(CC(C3)C1)C2,1.3 µM (active),

Structure (SMILES),Potency,"activity change, negative = killing [%]"
CCC(=O)N1CCN(c2ccc(NC(=O)c3ccc([N+](=O)[O-])o3)cc2)CC1,0.918 µM (active),
CC(CC(=O)Nc1ncc([N+](=O)[O-])s1)c1ccccc1 (stereo not drawn),0.206 µM (active),
COCCNc1cc(NCCOC)c([N+](=O)[O-])cc1[N+](=O)[O-],1.45 µM (active),
COc1ccccc1-n1cc2c([N+](=O)[O-])cc([N+](=O)[O-])cc2n1,1.63 µM (active),
CC(=NN1CC(=O)NC1=O)c1ccc([N+](=O)[O-])o1,1.45 µM (active),
O=C(Nc1ccc(Br)cn1)c1ccc([N+](=O)[O-])o1,1.63 µM (active),
O=[N+]([O-])c1ccc(NCc2ccccc2N2CCC(CO)CC2)nc1,1.45 µM (active),
Cc1csc(NC(=O)CSc2nc3[nH]c(=O)cc(O)c3s2)n1,1.03 µM (active),
CCN(CC)CC(=O)c1c(C)n(C)c2ccc(OC)cc12,,0.629
O=C(Nc1csc([N+](=O)[O-])c1)Nc1ccccc1Cl,1.63 µM (active),
O=C(O)c1cccc(CN2C(=O)S/C(=C/c3ccccc3[N+](=O)[O-])C2=O)c1,,-35.3
Cc1cc(C)cc(N=c2c([N+](=O)[O-])nn(-c3ccc4c(c3)OCCO4)n2O)c1,0.729 µM (active),
COc1ccc(C(=O)Nc2ccc(C)cn2)c(OC)c1,0.579 µM (active),
NC(=S)NN=C1CCCCCCCC1,23.1 µM (active),
Cn1nc(-c2ccc(F)cc2)nc2c(=O)n(C)c(=O)nc1-2,0.103 µM (active),
O=C(/C=C/c1ccc([N+](=O)[O-])s1)N1CCN(c2ccccc2)CC1,1.45 µM (active),
O=C(Nc1ncc([N+](=O)[O-])s1)c1ccccc1Br,0.206 µM (active),
COc1ccccc1Nc1cc(C)nc2c(C)ccc([N+](=O)[O-])c12,2.59 µM (active),
CC(=O)OCc1c(COC(C)=O)[n+](=O)c2ccccc2n1[O-],5.79 µM (active),
Cc1c(NC(=O)c2cc(-c3ccc(Cl)c(Cl)c3)on2)c(=O)n(-c2ccccc2)n1C,,-4.32
COc1cc2sc3cc(NCCCN4CCOCC4)ccc3c(=O)c2cc1OC,5.16 µM (active),
